The campaign covered roughly 2,100 compounds. About 760 (36%) were called active.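 Rule for the calls: active = thallium-flux fluorescence traces judged by eye to show enhanced or reduced glutamate response, manual score 1 or -1, so both directions (some results past the limit were not filed as active); inactive = the rest, including fluorescent or raised-baseline compounds.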 Not all results are given here.
Test: thallium influx changes without GIRK channels – cell-based, HEK-293 rmGlu8, no GIRK, thallium flux, counter-screen for GIRK activator project, confirmation (AID 623868);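 note: extra codes mark interference with 3 for fluorescent and 4 for baseline rise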
Conditions: thallium flux fluorescence, at 10 µM, actives lie on both sides

SMILES	manual score
C/C(=N\Nc1ccccc1)c1c(O)n(C)c(=O)n(C)c1=O	0 (inactive)
S=C1CN=C(c2ccccc2)c2cc(Cl)ccc2N1	1 (active)
CCOC(=O)C(O)(c1ccc(N(CC)S(=O)(=O)c2ccc(C)cc2)cc1)C(F)(F)F (stereo not given)	0 (inactive)
CC(C)CCn1c(=O)c(C(=O)Nc2ccccc2S(N)(=O)=O)c(O)c2ccccc21	0 (inactive)
S=C1CN=C(c2ccccc2Cl)c2cc(Cl)ccc2N1	1 (active)
CCN(c1ccc(C(O)(C(=O)OC)C(F)(F)F)cc1)S(=O)(=O)c1ccc(C)cc1 (stereo not given)	0 (inactive)
Cc1nn(C)cc1/C=C1/CC2C3CC=C4CC(O)CCC4(C)C3CCC2(C)C1=O (stereo not given)	0 (inactive)
O=C(Nc1ccc(Cl)cc1)Nc1nccs1	0 (inactive)
O=C(c1ccccc1)c1cn(CC(=O)N2CCOCC2)c2ccccc12	-0.5 (inactive)
Cn1cccc1CNCCc1ccccc1	0 (inactive)
c1ccc2c(CNC3CCCCC3)c[nH]c2c1	0 (inactive)
C=CCOC(=O)COc1cc(C)cc2oc(=O)c3c(c12)CCC3	-0.5 (inactive)
CC(C)Oc1cc(-n2c(=S)[nH]c3ccccc3c2=O)c(Cl)cc1Cl	1 (active)
CNC(=O)OCCc1nccn1C	0.5 (inactive)
O=C(Cc1ccccc1)N1CCN(C/C=C/c2ccccc2)CC1	0 (inactive)
Fc1ccc(NC2=NCCS2)cc1Cl	0 (inactive)
O=c1cc(C(F)(F)F)c2cc3c4c(c2o1)CCCN4CCC3	3 (inactive)
CCN(CC)CCNCC(=O)Nc1ccc(Cl)cc1C(=O)c1ccccc1	0 (inactive)
Cc1ccc(OCC(=O)NCCN2CCN(C(=O)COc3ccc(C)cc3)CC2)cc1	0 (inactive)
Cc1ccccc1C1=NCC(=S)Nc2ccc(Cl)cc21	1 (active)
N=c1sc2c(n1Cc1ccccc1)CCCC2	0 (inactive)
Cc1ccc2nc(N3CCC(C(=O)N4CCC5(CC4)OCCO5)CC3)sc2c1	0 (inactive)
Nc1c(C(=O)OC2CCCCC2)c2nc3ccccc3nc2n1CC1CCCO1 (stereo not given)	-0.5 (inactive)
COc1cc(-n2c(=S)[nH]c3ccccc3c2=O)c(Cl)cc1Cl	1 (active)
CCCCn1c(C)c(C(=O)OCC)c2c(CN3CCOCC3)c(O)ccc21	0 (inactive)
